Source: PubChem BioAssay (NCI)
The panel holds about 79,000 compounds, 15% with a hit somewhere; the sample as a whole holds those more often. The source made the active and inactive calls. No stated cut-off is given here; in the data, active means growth inhibition above about 70%; inactive means the rest.

Tests used:
[1] = NCI Yeast Anticancer Drug Screen. Data for the rad50 strain (AID 155);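 further: 0% = growth of vehicle-only cultures of the same strain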; details: S. cerevisiae rad50 strain growth inhibition, hits give high values
How it was run: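 Genetically altered yeast (DNA repair pathway); compound treatment; growth inhibition vs vehicle ctrl.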

[2] = NCI Yeast Anticancer Drug Screen. Data for the mec2-1 strain (AID 157); details: S. cerevisiae mec2-1 strain, hits give high values
How it was run: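 Each compound was tested on mec2-1 yeast, a strain altered in DNA damage repair or cell cycle control. Growth inhibition is reported relative to vehicle.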

[3] = NCI Yeast Anticancer Drug Screen. Data for the sgs1 mgt1 strain (AID 161);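 further: 0% = growth of cultures given vehicle only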; details: S. cerevisiae sgs1 mgt1 strain, hits give high values
How it was run: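 Genetically altered yeast, compound exposure, growth inhibition relative to vehicle.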

[4] = NCI Yeast Anticancer Drug Screen. Data for the cln2 rad14 strain (AID 165);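 further: 0% = growth equal to vehicle treated cultures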; details: S. cerevisiae cln2 rad14 strain, hits give high values
How it was run: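 Test compounds were added to cln2 rad14 yeast cultures; inhibition of growth was then determined by comparison with vehicle treatment.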

[5] = NCI Yeast Anticancer Drug Screen. Data for the bub3 strain (AID 167); details: S. cerevisiae bub3 mutant strain, hits give high values
How it was run: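 Yeast carrying a defined mutation is treated with each compound, and growth is compared with that of vehicle-exposed cells to give inhibition.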

[6] = NCI Yeast Anticancer Drug Screen. Data for the mlh1 rad18 strain (AID 175); details: S. cerevisiae mlh1 rad18 strain growth inhibition, hits give high values
How it was run: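 Inhibition values reflect reduced growth of mutant yeast versus vehicle-treated controls following compound exposure; the mutations affect DNA damage repair.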

[7] = at 5.0 µM (retest, dose inferred, filed as 0.5)
[8] = at 50.0 µM (retest, dose inferred, filed as 5.0)

Measured: growth inhibition

Clc1ccc(Oc2nc(Cl)nc3[nH]ncc23)cc1
active: [3]; [8] 78% | [3]; at 50.0 µM 72.9%
inactive: [1]; [7] 7% | [1]; [8] 35% | [1]; at 50.0 µM 38% | [2]; [7] 4% | [2]; [8] 58% | [2]; at 50.0 µM 30.6% | [3]; [7] 11% | [4]; [7] 8% | [4]; [8] 32% | [4]; at 50.0 µM -4.85% | [5]; [7] 7% | [5]; [8] 37% | [5]; at 50.0 µM 18.4% | [6]; [7] 10% | [6]; [8] 68% | [6]; at 50.0 µM 40.1%

N#CC12CCCC(=O)N1c1ccccc1S2 (stereo not given)
inactive: [1]; [7] 10% | [1]; [8] 5% | [1]; at 50.0 µM 12.9% | [2]; [7] -7% | [2]; [8] 10% | [2]; at 50.0 µM 7.85% | [3]; [7] 1% | [3]; [8] 1% | [3]; at 50.0 µM -2.3% | [4]; [7] -12% | [4]; [8] -3% | [4]; at 50.0 µM 43.5% | [5]; [7] 3% | [5]; [8] 1% | [5]; at 50.0 µM -6.8% | [6]; [7] 14% | [6]; [8] -2% | [6]; at 50.0 µM -10.2%

CCCNC(=O)N(CC(C)(C)C)S(=O)(=O)c1ccc(Cl)cc1
inactive: [1]; [7] -4% | [1]; [8] -10% | [2]; [7] -2% | [2]; [8] -10% | [3]; [7] -2% | [3]; [8] 0% | [3]; at 50.0 µM 68.3% | [4]; [7] -4% | [4]; [8] -17% | [5]; [7] 7% | [5]; [8] 27% | [6]; [7] -5% | [6]; [8] -97% | [6]; at 50.0 µM 36.2%
active: [1]; at 50.0 µM 71.1% | [2]; at 50.0 µM 93.1% | [4]; at 50.0 µM 86.8% | [5]; at 50.0 µM 99.5%

CCOP(=O)(OCC)OC1c2[nH]ccc2-c2cc(C(=O)OC)[nH]c2C1OC (stereo not given)
active: [3]; at 50.0 µM 83.2%
inactive: [1]; [7] 3% | [1]; [8] 11% | [1]; at 50.0 µM 12.5% | [2]; [7] 0% | [2]; [8] 10% | [2]; at 50.0 µM 25.9% | [3]; [7] -3% | [3]; [8] 17% | [4]; [7] -6% | [4]; [8] 6% | [4]; at 50.0 µM 5.9% | [5]; [7] 3% | [5]; [8] -2% | [5]; at 50.0 µM 21.5% | [6]; [7] -5% | [6]; [8] 15% | [6]; at 50.0 µM 61.4%

COc1ccc(Nc2nc3ccccc3s2)cc1
inactive: [1]; [7] 1% | [1]; [8] 15% | [1]; at 50.0 µM 21% | [2]; [7] -3% | [2]; [8] 0% | [2]; at 50.0 µM 35.4% | [3]; [7] 0% | [3]; [8] 35% | [3]; at 50.0 µM 38.3% | [4]; [7] -7% | [4]; [8] -14% | [4]; at 50.0 µM -66% | [5]; [7] 5% | [5]; [8] 42% | [6]; [7] 10% | [6]; [8] 15% | [6]; at 50.0 µM 58.7%
active: [5]; at 50.0 µM 85.8%
